Compound activity as filed in PubChem BioAssay.
This is a sample that favours compounds with a hit; in the whole collection about 19% have one here.
IL-1B inflam inh = qHTS for Inhibitors of Inflammasome Signaling: IL-1-beta AlphaLISA Primary Screen; THP-1 LPS/ATP IL-1B secretion, AlphaLISA, 16 h; hits give low values; activity change, % at 57.5 µM; 360,000 tested, 4.7% active; AID 743279, 2014; in the data active = activity change below about -50%; inconclusive = mostly about -30% to -49%
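Secreted IL-1B measured by AlphaLISA bead assay after 16 h compound exposure of THP-1 cells; compounds (final up to 57.5 uM) added 1 h before LPS (250 ng/mL) and ATP (1.25 mM) stimulation; lower signal means less secretion.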
DT40 TDP1 no CPT = qHTS for Inhibitors of human tyrosyl-DNA phosphodiesterase 1 (TDP1): qHTS in cells in absence of CPT; DT40 Tdp1-/- hTDP1 cells, no CPT, ATP luminescence, 48 h; Potency, µM (doses to about 46.2 µM), usual class: inhibitors; 420,000 tested, 15% active; AID 686978, 2013; also: nearly all actives have a fitted effect of over 55% in size
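No-CPT arm: Tdp1-/-;hTDP1 DT40 cells (400/well) plus compounds, incubated ≥48 hr at 37 °C. Readout CellTiter-Glo luminescence.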
HT1080NT lethal = qHTS for induction of synthetic lethality in tumor cells producing 2HG: qHTS for the HT-1080-NT fibrosarcoma cell line | HT-1080-NT fibrosarcoma viability, CellTiter-Glo ATP luminescence, 48 h | 360,000 tested, 1.6% active | AID 686970, 2013 | Potency, µM (highest dose often 46.1 µM), actives largely listed as cytotoxic;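 also: NT is the 2HG producing partner of a matched IDH1 knockdown line; nearly all actives have a fitted effect of over 55% in size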
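Read-out is CellTiter-Glo luminescence after 10 minutes at room temperature, following 48 hours' compound treatment of HT-1080-NT cells (750 cells/well, RPMI, 5% FBS, 37 degrees C).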
HT1080 IDH1KD tx = qHTS for induction of synthetic lethality in tumor cells producing 2HG: qHTS for the HT-1080-IDH1KD cell line. HT-1080 IDH1 knockdown viability, ATP luminescence, 48 h. Potency, µM (highest dose often 46.1 µM), usual class: cytotoxic. 360,000 tested, 2% active. AID 686971, 2013
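Viability of IDH1-knockdown HT-1080 fibrosarcoma cells was assessed by CellTiter-Glo after 48 h at 37 °C with titrated compound; concentration-effect curves were classified by fit quality and response size.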
DT40 TDP1 CPT = qHTS for Inhibitors of human tyrosyl-DNA phosphodiesterase 1 (TDP1): qHTS in cells in presence of CPT. 420,000 tested, 12% active. chicken DT40 Tdp1-/-;hTDP1 cells + 20 nM CPT, ATP luminescence, 48 h. Potency, µM (doses to about 46.2 µM), hits mostly inhibitors; also: nearly all actives have a fitted effect of over 55% in size
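Chicken DT40 Tdp1-/- cells stably complemented with human TDP1 were seeded at 400 cells/well in medium containing 20 nM camptothecin, exposed to pin-transferred compounds, and grown at 37 °C for at least 48 hr. Viability was read as ATP luminescence.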
Large screens that a line does not name were inactive. Unless noted, calls follow the shape of the dose curve; as a rule, active = well fitted curve in the direction sought with a large enough effect; inconclusive = small, poorly fitted or top-dose-only effect, or another doubt; inactive = no such curve, though single readings can be large; an effect the other way counts as inactive or inconclusive.

COc1ccc2[nH]c(=O)c(CN(CCO)S(=O)(=O)c3ccc4c(c3)OCCO4)cc2c1	DT40 TDP1 no CPT inconclusive, DT40 TDP1 CPT inconclusive
C[C@H](CO)N1C[C@H](C)[C@@H](CN(C)C(=O)NC2CCCCC2)Oc2c(NC(=O)CCC(F)(F)F)cccc2C1=O	DT40 TDP1 CPT inconclusive
CCCNC(=O)[C@H]1O[C@@H]1C(=O)N[C@H](C(=O)N1CCC[C@H]1C(=O)OC)[C@@H](C)CC	DT40 TDP1 no CPT 2.4µM, DT40 TDP1 CPT 1.9µM (no result: IL-1B inflam inh, HT1080NT lethal, HT1080 IDH1KD tx)
COc1ccccc1C(=O)NCCC(=O)NCC1CCCO1 (centres undefined)	none
N#C/C(=C/c1ccc(N2CCCCC2)cc1)c1cccc(F)c1	DT40 TDP1 no CPT inconclusive, DT40 TDP1 CPT inconclusive
COc1ccc(-c2cc(-c3ccccc3)c(C#N)c(S(C)=O)n2)cc1 (centres undefined)	IL-1B inflam inh -96, DT40 TDP1 no CPT 3.3µM, HT1080NT lethal inconclusive, HT1080 IDH1KD tx inconclusive, DT40 TDP1 CPT 3.3µM
O=C(Cn1ccn(-c2ccc(F)c(F)c2)c(=O)c1=O)Nc1ccccc1F	none (no result: IL-1B inflam inh, HT1080NT lethal, HT1080 IDH1KD tx)
CC(C)(C)OC(=O)N[C@H](Cc1ccccc1)C(=O)N1CCC[C@@H]1C(=O)O	none
Cc1c(N)cc(C(=O)N2CCOCC2)cc1[N+](=O)[O-]	DT40 TDP1 CPT inconclusive
Cc1cc(C)cc(-n2cccc2/C=C2/C(=N)N3C(=NC2=O)SN=C3S(C)(=O)=O)c1	HT1080NT lethal 18µM
COc1ccc(-c2noc(N3CCN(c4cccc(C)c4C)CC3)n2)cc1OC	DT40 TDP1 no CPT 7.3µM, DT40 TDP1 CPT 18µM (no result: IL-1B inflam inh, HT1080NT lethal, HT1080 IDH1KD tx)
O=C(Cn1c(=O)n(-c2ccc(F)c(Cl)c2)c(=O)c2sc3ccccc3c21)NC1CCCCC1	none (no result: IL-1B inflam inh, HT1080NT lethal, HT1080 IDH1KD tx)
COc1ccc(C(c2nnnn2C(C)(C)C)N2CCN(c3nc4ccccc4s3)CC2)cc1OC (centres undefined)	DT40 TDP1 CPT inconclusive
COc1ccc2nc(SCC(=O)NCc3ccc(OC)c(OC)c3)[nH]c2c1	none
Cc1ccc(C(=O)N(CN2CCCC2=O)c2ccc(F)cc2)cc1C	DT40 TDP1 no CPT 26µM, DT40 TDP1 CPT inconclusive
COc1ccc(N=C2SC(CC(=O)Nc3ccccc3)C(=O)N2Cc2ccccn2)cc1 (centres undefined)	IL-1B inflam inh -67, DT40 TDP1 no CPT 23µM, DT40 TDP1 CPT 29µM
O=C(NCC1CCCO1)c1ccccc1OCc1ccc(Cl)cc1 (centres undefined)	DT40 TDP1 no CPT inconclusive, DT40 TDP1 CPT inconclusive
CCn1c(O)c(N=NC(=O)CNC(=O)c2ccccc2F)c2ccccc21	DT40 TDP1 no CPT inconclusive, HT1080NT lethal inconclusive, HT1080 IDH1KD tx inconclusive, DT40 TDP1 CPT inconclusive
Cc1ccccc1N/N=C/c1sc(=O)n(Cc2cccc(C(=O)O)c2)c1Cl	DT40 TDP1 no CPT 21µM, HT1080NT lethal inconclusive, HT1080 IDH1KD tx inconclusive, DT40 TDP1 CPT inconclusive
O=C1CCN(CCc2ccccc2)CCN1[C@H](COc1ccccc1)Cc1ccccc1	IL-1B inflam inh inconclusive, DT40 TDP1 no CPT 11µM, HT1080NT lethal inconclusive, HT1080 IDH1KD tx inconclusive, DT40 TDP1 CPT 29µM
O=C1CCC(C(=O)N2CCCCO2)CN1CCc1ccccc1 (centres undefined)	none
Cc1ccccc1NC(=O)c1cc(S(=O)(=O)N2CCCCC2)ccc1N1CCOCC1	none
CN[C@@H](CO)C(=O)NC[C@H]1O[C@@H](n2cc(C)c(=O)[nH]c2=O)C[C@@H]1O	none
O=C(COc1ccccc1Cl)Nc1ccccc1C(=O)N1CCCCC1	DT40 TDP1 no CPT 16µM, DT40 TDP1 CPT inconclusive
CC(OC(=O)c1ccc([N+](=O)[O-])o1)C(=O)Nc1nc(-c2ccc(F)c(F)c2)cs1 (centres undefined)	IL-1B inflam inh inconclusive, DT40 TDP1 no CPT 20.6µM, DT40 TDP1 CPT 20.6µM
CCOc1ccccc1C(=O)NCC(=O)OCC(=O)c1c(N)n(C)c(=O)n(C)c1=O	none
S=C(NCCc1ccc(Cl)cc1)Nc1ccc(Cl)cc1Cl	IL-1B inflam inh -78.7, DT40 TDP1 no CPT inconclusive, HT1080NT lethal inconclusive, HT1080 IDH1KD tx inconclusive, DT40 TDP1 CPT inconclusive
Oc1ccc(C[C@H]2CNC(=S)N2CCc2cc(C(F)(F)F)cc(C(F)(F)F)c2)cc1	DT40 TDP1 no CPT inconclusive
CCOC(=O)CN(C)Cc1cn[nH]c1-c1ccc2cc(OC)ccc2c1	IL-1B inflam inh -64, DT40 TDP1 no CPT 13µM, DT40 TDP1 CPT 16µM
CCOc1ccc(CCNC(=O)CSc2ncn[nH]2)cc1OCC	none
CCC(C)Nc1nc2c(c(=O)n(C)c(=O)n2C)n1Cc1ccc(F)cc1 (centres undefined)	DT40 TDP1 no CPT inconclusive, DT40 TDP1 CPT 18µM
Cc1cccc(C(C)C)c1NC(=O)CN(C)Cc1cccc(F)c1	DT40 TDP1 no CPT 23µM, DT40 TDP1 CPT inconclusive
CCc1nnc(NC(=O)CSc2nnc(C3CC3)n2C)s1	none
O=C(COC(=O)c1ccc(OC(F)(F)F)cc1)Nc1ncccn1	DT40 TDP1 CPT 21µM
CSc1ccc(S(=O)(=O)NCC(=O)OC2CCOC2=O)cc1[N+](=O)[O-] (centres undefined)	IL-1B inflam inh -68
CC1=C(C)/C(=N\OC(=O)/C=C/c2ccccc2)C=CC1=O	DT40 TDP1 no CPT 13µM, DT40 TDP1 CPT 13µM
CC(=O)c1cccc(NC(=O)c2cccc3c(-c4cnn(C)c4)coc23)c1	IL-1B inflam inh -81.1, DT40 TDP1 no CPT 20.6µM, DT40 TDP1 CPT 13µM
Cn1ncc(Cl)c1C(=O)Nc1ccc(CN2CCCCC2)cc1	none
Cc1ccc(CNS(=O)(=O)c2cc3c4c(c2)C(C)C(=O)N4CCC3)cc1 (centres undefined)	DT40 TDP1 CPT inconclusive
CC(C)CNc1ncnc2nc[nH]c12	DT40 TDP1 no CPT inconclusive (no result: IL-1B inflam inh, HT1080NT lethal, HT1080 IDH1KD tx)
CC(c1ccccc1)N1C(=O)c2ccc(C(=O)Nc3ccc(Br)cc3C(=O)O)cc2C1=O (centres undefined)	DT40 TDP1 no CPT inconclusive, DT40 TDP1 CPT 2.1µM
O=C(NCc1ccc(F)cc1)c1cc(C2CCCN(C(=O)c3ccc4c(c3)CCO4)C2)on1 (centres undefined)	DT40 TDP1 no CPT 23µM, DT40 TDP1 CPT 18µM
CCCCn1c(SCC(=O)Nc2ccc(C)c(S(=O)(=O)N3CCOCC3)c2)nnc1C(CC)N(C)C (centres undefined)	none
Cc1ccc(Cn2c(C3CCCN3c3nc(C)cs3)nc3cc(C(=O)NCCCO)ccc32)cc1 (centres undefined)	none
Cc1ccc(C)c(N2CCN(c3ccc4cc(S(=O)(=O)N5CCCCC5)ccc4n3)CC2)c1	DT40 TDP1 no CPT inconclusive, DT40 TDP1 CPT inconclusive
CCOc1ccc(CNC(=O)c2ccc3c(c2)N(Cc2ccccc2)CCS3)cc1	DT40 TDP1 no CPT 13µM, DT40 TDP1 CPT inconclusive (no result: IL-1B inflam inh, HT1080NT lethal, HT1080 IDH1KD tx)
CN1CCN(C2=Nc3c(Cl)cc(Cl)c4cccc2c34)CC1	IL-1B inflam inh -53, DT40 TDP1 no CPT 21µM, DT40 TDP1 CPT inconclusive
